In the library only some 5% were active in any assay of this set; here they are far more common.
VACV Venus inh: vaccinia inhibition (Venus reporter) | 330,000 compounds, 0.46% hits | Vaccinia virus Venus reporter expression, fluorescence | Potency, µM (titrated, usually from 36.5 µM), without a hit: at the top dose activity change, negative = inhibition, usual class: inhibitors; calls by dose curve; tested in A549 cells; also: potency is read from the fitted curve at half-maximal effect; nearly all actives have a fitted effect of over 30% in size
LmPK inhibitor: inhibitors of Leishmania mexicana pyruvate kinase; purified LmPK, Kinase-Glo ATP luminescence, 1 h; Potency, µM (series often up to 57.5 µM), for the others: at the highest dose activity change, negative = inhibition, most hits filed as inhibitors; 290,000 compounds, 0.37% hits; also: potency is read from the fitted curve at half-maximal effect
Target sequence (Q27686 whole entry, looked up): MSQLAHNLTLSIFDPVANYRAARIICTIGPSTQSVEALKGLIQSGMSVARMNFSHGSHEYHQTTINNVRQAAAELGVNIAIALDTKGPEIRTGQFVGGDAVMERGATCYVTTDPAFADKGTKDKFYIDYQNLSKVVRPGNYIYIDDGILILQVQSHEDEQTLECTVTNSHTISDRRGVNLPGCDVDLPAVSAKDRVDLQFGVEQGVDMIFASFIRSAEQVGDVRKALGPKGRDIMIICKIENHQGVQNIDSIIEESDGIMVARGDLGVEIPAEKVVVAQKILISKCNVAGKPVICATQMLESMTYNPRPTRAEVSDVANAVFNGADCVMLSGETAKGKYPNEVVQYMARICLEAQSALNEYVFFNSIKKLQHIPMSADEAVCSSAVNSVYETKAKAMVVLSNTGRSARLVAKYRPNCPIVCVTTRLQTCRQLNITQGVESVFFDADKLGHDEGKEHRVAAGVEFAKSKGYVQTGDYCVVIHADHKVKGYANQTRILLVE
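Kinase-Glo luminescence read after 1 h RT reaction of 0.1 nM LmPK with 0.5 mM PEP and 0.1 mM ADP. Activity scaled between uninhibited and enzyme-free controls.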
VACV mCherry inh: inhibitors of vaccinia virus infection (mCherry reporter signal) | 310,000 compounds, 0.63% hits | Vaccinia virus mCherry reporter infection, fluorescence | Potency, µM (doses to about 36.5 µM), inactives show at the top dose activity change, negative = inhibition, actives largely listed as inhibitors | AID 720579; calls by dose curve; tested in A549 cells; also: potency is read from the fitted curve at half-maximal effect; nearly all actives have a fitted effect of over 35% in size
HCMV antiviral: blocks human cytomegalovirus replication; HFF cells, HCMV-luciferase reporter, 72 h; active compounds read low; activity change, negative = inhibition, % at 57.5 µM; 410,000 compounds, 4.5% hits; in the data active = activity change below about -60%; inconclusive = no clear call, values can overlap the other calls; inactive = above about -39%
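Human foreskin fibroblasts infected with luciferase-reporter HCMV at MOI 1 PFU/cell, compounds at two doses. Luciferase measured 72 h post infection; normalized to buffer-only basal and Salinomycin (10uM) controls.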
TbPYK inhibitor: inhibitors of Trypanosoma brucei pyruvate kinase | Potency, µM (series often up to 76.8 µM), for inactives: at the top dose activity, negative = inhibition, usual class: inhibitors | 410,000 compounds, 0.12% hits | Q57TT1 | TbPYK enzyme, Kinase-Glo Plus ATP luminescence, 45 min; also: potency is read from the fitted curve at half-maximal effect; nearly all actives have a fitted effect of over 50% in size
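T. brucei PYK with substrate was exposed to pin-transferred compounds across a concentration series, then started with 130 uM ADP (final). After 45 min at room temperature, Kinase-Glo Plus luminescence was read, normalized and curve-fitted.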
Starred values were filed as active, the others as inactive; i = inactive; ? = inconclusive; · = no result given; ! = a repeat was not active; [ ] = dose if it differs, or a comment. Unless noted, calls follow the shape of the dose curve; as a rule, active = well fitted curve in the direction sought with a large enough effect; inconclusive = small, poorly fitted or top-dose-only effect, or another doubt; inactive = no such curve, though single readings can be large; an effect the other way counts as inactive or inconclusive. % is scaled to controls: 0 for no effect and ±100 for the full control effect.

SMILES	VACV Venus inh	LmPK inhibitor	VACV mCherry inh	HCMV antiviral	TbPYK inhibitor
Cc1ccccc1OCCC(=O)N(CC(C)C)c1c(N)n(Cc2ccccc2)c(=O)[nH]c1=O	·	·	·	?	-8%
COc1ccccc1NC(=O)N1CCN(c2ccc3nnc(-c4ccc(F)cc4)n3n2)CC1	?	2%	?	-76*!	25%
CC(Sc1nnc(C2CC2)n1C1CC1)C(=O)N(C)Cc1cccc(F)c1 (stereo unspecified)	·	·	·	-4	5%
COc1ccc2[nH]cc(C=O)c2c1	·	-1%	·	-25	1%
COc1ccc(C(=O)Cn2c(NCCCl)nc3ccccc32)cc1	·	-11%	·	-11	1%
COC1C(=O)CCC2(CO2)C1(O)C1(C)OC1CC=C(C)C (stereo unspecified)	·	·	·	-76*	·
CC(C(=O)N(C)C1CCS(=O)(=O)C1)N1C(=O)/C(=C/c2cccs2)SC1=S (stereo unspecified)	·	-4%	·	-31	-9%
Cc1cc(C(=O)Nc2cccc(NC(=O)c3ccco3)c2)ccc1[N+](=O)[O-]	-9%	-11%	i	-82*	2%
O=C(NCCCN1CCOCC1)c1cc2c([nH]c3ccccc32)c(-c2cccc(Br)c2)n1	-17%	-7%	i	-21	-2%
COc1cc2c(NC3CCN(C(C)C)CC3)nc(N3CCCN(C)CC3)nc2cc1OCCOCCN1CCCC1	3.5µM*	·	?	·	·
Cn1c(NCc2ccccc2F)nc2cc(-c3cccc(C(F)(F)F)c3)sc2c1=O	?	·	?	-11	5%
CNC(=O)c1ccc2nc(CCc3ccccc3)oc2c1	-10%	·	-2%	55	-4%
COC(=O)c1ccc(S(=O)(=O)N2CCN(CCO)CC2)n1C	-10%	-3%	i	23	-6%
COC(=O)CNC(=O)CSc1nc2sc(-c3ccccc3)cc2c(=O)n1-c1ccccc1	·	·	·	-20	2%
Brc1cc(Br)c2ncnc(N3CCCCC3)c2c1	?	4%	?	-104*	0%
C#CC[N+](C)(C)CCCCCCCCC	?	-4%	11µM*	-95*	-2%
COc1ccccc1/C=C/C(=O)c1c2c(c(C)[nH]c1=O)CCCC2	11µM*	0%	?	-109*	-17%
Clc1cccc(OCCN2CCN(CCOc3cccc(Cl)c3)CC2)c1	-22%	0%	-9%	-96*	-3%
Cc1ccc(-c2nc3c(C)cccn3c2Nc2ccccc2C)s1	-10%	·	-15%	-65*	-3%
S=C(Nc1ccccc1)Nc1cccc(Cl)c1Cl	·	0%	·	-28	0%
Cc1c(O)ccc2c(CN3CCN(C/C=C/c4ccccc4)CC3)cc(=O)oc12	-28%	1%	-7%	-60*	-1%
CCc1c(C)nc2ncnn2c1NCc1cccs1	-12%	0%	-9%	-69*	9%
C=CCc1cccc(/C=N/NC(=O)C(C)Nc2ccc(C)cc2)c1O (stereo unspecified)	?	-5%	-29%	-89*	-10%
CC1(C)COC(/C=C/c2ccc([N+](=O)[O-])cc2)=N1	?	4%	?	-101*	-2%
CCOC(=O)c1ccccc1NS(=O)(=O)c1c(-c2ccc(C)cc2)csc1C(=O)OC	-14%	·	-1%	-65*	4%
SMILES	VACV Venus inh	LmPK inhibitor	VACV mCherry inh	HCMV antiviral	TbPYK inhibitor
N#Cc1ccc(-c2csc(NNC(=O)c3ccc(Br)cc3)n2)cc1	14µM*	9%	·	-106*	0%
Cc1cc(/C=C2/C(=O)NN(c3ccccc3)C2=O)c(C)n1-c1ccc(O)cc1	-27%	1%	-19%	-86*	-4%
COc1ccc(/C(C#N)=C/c2ccccn2)cc1	-20%	8.9µM*	-18%	23	-4%
Cc1ccc(-c2n[nH]c(=S)n2Cc2ccccc2)cc1	·	13µM*	·	62	?
Cc1ccc(NC(=O)c2cccc(S(=O)(=O)N(C)c3ccccc3)c2)cc1S(=O)(=O)N1CCOCC1	-28%	0%	?	-70*	1%
COc1ccc(C2=Nn3c(nnc3-c3ccccn3)SC2)cc1	?	2%	-28%	11	-1%
COc1cc(/C=N/Nc2cc(C)nc(NS(=O)(=O)c3ccc(C)cc3)n2)ccc1O	-21%	1%	-12%	12	-2%
NC(=O)CC(NC(=O)Cc1cccc2ccccc12)c1ccc(NCCc2ccccc2F)c([N+](=O)[O-])c1 (stereo unspecified)	-27%	2%	-11%	-81*	-2%
Cc1ccc(NC(=S)/C(=C(\[O-])c2ccc(F)cc2)[n+]2ccccc2)cc1	9%	-3%	0%	-73*	-18%
CCc1ccc2c(c1)/C(=C/C(=O)c1cccs1)C(=O)N2	·	-2%	·	-99*	1%
CCOCCCNC(=O)c1cc(Sc2ccc(F)cc2)nc2ccccc12	-9%	0%	-1%	-62*	7%
Brc1ccc2ncnc(NCc3ccco3)c2c1	-27%	7%	-1%	-87*	-4%
O=C(N/N=C/c1ccc(O)c(O)c1)c1cccc(S(=O)(=O)N2CCCCC2)c1	-1%	2%	i	12	-5%
CC(/C=N/n1c(-c2cc(C)[nH]n2)n[nH]c1=S)=C\c1ccccc1	-11%	-14%	i	?	5µM*
O=c1[nH]c2ccc(S(=O)(=O)NCc3ccccn3)cc2s1	·	1%	·	4	-10%
CCOc1ccc(NCc2nnc(SCC(=O)Nc3nc(-c4ccccc4)cs3)n2-c2ccccc2)cc1	?	0%	11µM*	-27	-6%
Cc1ccc2c(=O)[nH]c(Nc3nc(C)cc(-c4ccccc4)n3)nc2c1	-26%	3%	-10%	-29	-1%
CC(C)(C)CC(=O)Nc1cc(S(=O)(=O)N2CCCCCC2)ccc1Cl	-13%	-2%	-15%	-27	-10%
C#CCN(C[C@@H]1[C@@H](OC(=O)NCc2ccccc2F)[C@@H](OC(=O)NCc2ccccc2F)Cn2c(=O)ccc(=O)n21)S(=O)(=O)c1ccc(C)cc1	7.1µM*	·	?	-100*	-8%
COc1ccc(NC(=O)C2CCCN(C(=O)c3ccc(Cl)cc3)C2)cc1Cl (stereo unspecified)	·	·	·	-73*	-24%
O=[N+]([O-])c1cc(-c2nc(-c3ccncc3)no2)ccc1Cl	-28%	-3%	-14%	-64*	-9%
COC(CNC(=O)c1cccnc1)OC	-8%	-5%	i	-62*	0%
CCc1c(C)nc2c(C#N)c[nH]n2c1=O	·	-1%	·	48	-1%
CCc1nc2c(c(=O)c3ccccc3n2C)c(=O)n1C1CCCCCC1	?	2%	-11%	-63*	-12%
Cc1ccccc1NC(=O)c1ccc(F)c(S(=O)(=O)N(C)Cc2ccccc2)c1	-29%	·	?	?	2%
CCOC(=O)c1nnn(-c2nonc2N)c1-c1ccc(Br)cc1	·	6%	·	-6	0%
